Compound activity deposited in PubChem BioAssay by University of Kansas High Throughput Screening Laboratory.
The entries come from a sample that favours hits as a whole.
Pf apPOL block: Pf-apPOL DNA polymerase inhibition | 210,000 tested, 0.25% active | inhibition, % at 10 µM | AID 1794808 | Recombinant Pf-apPOL, molecular beacon fluorescence, 1.5 h
mHTT CaM bind: inhibitors of human mutant huntingtin-calmodulin interaction | AlphaScreen His-mHTT/GST-CaM binding, luminescence | inhibition, % at 15 µM | 190,000 tested, 3.6% active | AID 1671202
Hits are given with their value; n = inactive; x = not tested or not shown; ! = not active in a repeat. Cut-off read from the data, not from the text of the source: active = inhibition above about 50%; inactive = the rest.

SMILES	Pf apPOL block	mHTT CaM bind
O=[N+]([O-])c1cc(S(=O)(=O)N2CCc3ccccc32)ccc1N1CCc2ccccc21	n	74.0
O=C(CCCc1ccccc1)NCCOc1ccccc1	n	n
CN(CC(=O)Nc1ccccc1F)S(=O)(=O)c1ccc(Br)s1	n	n
CC1(C)Oc2ccc(Br)cc2C2CC(c3cccs3)=NN21 (stereo unspecified)	n	59
CCN(CC)S(=O)(=O)c1cc(C(=O)Nc2ccccc2)c(Cl)cc1Cl	n	n
CCOC(=O)C(C#N)=C(SC)N(C)C	n	x
Cc1ccc2nc(NC(=O)c3cnccn3)sc2c1	n	n
Cc1ccc(-c2noc(Cn3ccnc3C)n2)cc1C	n	n
O=[N+]([O-])c1c(Cl)cc(O)c2c1C1C=CCC1C(C1CC=CCC1)N2 (stereo unspecified)	n	80
O=C1/C(=C/c2c[nH]c3ccccc23)Sc2ccccc21	n	n
CCOc1ccc(C2C3=C(CC(C)(C)CC3=O)Nc3ccc4ncccc4c32)cc1 (stereo unspecified)	n	n
O=C(NCc1ccccc1)C(=O)Nc1ccc2c(c1)OCO2	n	n
COc1cc(C2Oc3ccccc3C3CC(c4cccs4)=NN32)cc(OC)c1O (stereo unspecified)	n	n
COc1cc(OC)c(NC(=O)CSc2nnc(-c3ccco3)c(-c3ccco3)n2)cc1Cl	n	n
Cc1cc(F)ccc1NC(=O)Cc1nc(-c2ccccn2)n[nH]1	n	99
Cc1ccc(-c2ccc(C=O)o2)c(Br)c1	n	n
COc1ccc(OC(NC(=O)/C=C/c2ccccc2)C(Cl)(Cl)Cl)cc1 (stereo unspecified)	n	51
CN(C)c1ccc(CN2CCc3c([nH]c4ccccc34)C2)cc1	n	60
COc1ccc(CCN2C(=S)NC3c4cc([N+](=O)[O-])ccc4OC2(C)C3C)cc1OC (stereo unspecified)	n	61
COc1ccc(-c2nnc(NC(=O)c3ccc(OC)c(OC)c3)o2)cc1	n	50
COc1ccc(OC)c(S(=O)(=O)N2CCCC(C)(C(=O)NCc3ccccc3)C2)c1 (stereo unspecified)	n	n
O=C(NCCc1cccnc1)C1CCN(c2nnc3ccccn23)CC1	n	n
Cc1cccc(-c2cc(NC(=O)c3ccc([N+](=O)[O-])cc3)n[nH]2)c1	n	n
O=C1[C@H]2CCC=C[C@H]2[C@H](c2ccccc2Br)N1Cc1ccccc1	n	n
CN(CC(=O)NCc1ccc(F)cc1)S(=O)(=O)c1ccc2[nH]c3c(c2c1)CCCC3	n	n
SMILES	Pf apPOL block	mHTT CaM bind
COCCn1cc(C(=O)NCc2c(F)cccc2F)c2nn(-c3ccccc3)c(=O)c-2c1	n	n
CC1=C(c2ccc(F)cc2)S(=O)(=O)N=C1N1CCCN(C(=O)C2CC2)CC1	n	n
COC(=O)c1ccc(Cl)cc1NC(=O)N1CC2CCCN2c2ccccc21 (stereo unspecified)	n	n
C[C@H]1[C@@H](OC(=O)Oc2ccc([N+](=O)[O-])cc2)CC[C@@]23CCCN2C(=O)CCC[C@@H]13	n	n
COc1ccc(C(=O)CSc2nnc(-c3ccco3)c(-c3ccco3)n2)cc1	n	95
N#Cc1c(-c2cccs2)cc(-c2ccco2)[nH]c1=O	71.5	x
CCOc1cc2c(c([N+](=O)[O-])c1)NC(C(C)C)C1CC=CC21 (stereo unspecified)	n	73
CCc1ccccc1N1CCN(C(=O)C(C)C)C(C)C1=O (stereo unspecified)	n	n
CCCCNC(=O)CC1N=C2c3ccccc3N=C(SCc3ccc([N+](=O)[O-])cc3)N2C1=O (stereo unspecified)	n	53
CC1CC(C)CN(S(=O)(=O)c2ccc(C(=O)Nc3cc(C(F)(F)F)ccc3Cl)cc2)C1 (stereo unspecified)	n	n
COc1ccc(/C=C2\CC/C(=C\c3ccc(OC)c(OC)c3)C2=O)cc1OC	n	n
Cc1cccc2sc(NC(=O)c3coc(NC(=O)c4cccs4)n3)nc12	n	99.2
CCN1CCN(CC(=O)N2N=C(c3ccc(F)cc3)CC2c2cccn2C)CC1 (stereo unspecified)	n	98
COc1ccc(CC(=O)Nc2sc(-c3ccccc3)cc2C(N)=O)cc1OC	n	83
N#Cc1c(N)nc(SCC(=O)c2ccc(Br)cc2)c(C#N)c1-c1ccc(O)cc1	n	78.5!
COc1ccc(CNC(=O)CSc2nc3nc(C)c(Cc4ccccc4)c(C)n3n2)cc1	n	n
COc1ccc(C2CC(c3cccc(C)c3)n3nc(N)nc3N2)cc1 (stereo unspecified)	n	n
Cc1cc2c(=O)n(CC(=O)Nc3ccc(F)c(Cl)c3)ccc2s1	n	n
Cc1ccc(C)c(NCC(O)Cn2c(C)c(C)c3ccccc32)c1 (stereo unspecified)	n	95
COc1ccc(Cl)cc1C(=O)NCC1CCN(S(=O)(=O)C2CC2)CC1	n	n
Cc1cc(F)ccc1NC(=O)C1CCN(c2c(C#N)cnc3ccccc23)CC1	n	n
CS(=O)(=O)N1CCN(c2ccc([N+](=O)[O-])c(NCc3ccccc3)c2)CC1	n	n
Cc1ccc(C2=NC(=C(Cl)Cl)C(=O)N2)cc1	n	100
Cc1cccc(-c2nc(C3CCN(C(=O)Cc4cccc(F)c4)CC3)no2)c1	n	n
CCc1ccc(OCC(=O)O)cc1	n	n
SMILES	Pf apPOL block	mHTT CaM bind
COc1cc(CN2CCc3nc(Nc4ccccc4F)ncc3C2)ccc1OC(C)C	n	n
Cc1cc(=O)n2[nH]c(C)c(-c3ccc(Cl)cc3)c2n1	n	n
CC1CCN(C(=O)C2c3ccccc3CCN2CC(=O)NCc2ccccc2)CC1 (stereo unspecified)	n	n
CC(C)(C)N=C1Nc2ccccc2NC12CCCN(C(=O)Cc1ccccc1)C2 (stereo unspecified)	n	76.8
COc1ccc(C2=NN3C(C2)c2cccc(OC)c2OC32CCCCC2)cc1 (stereo unspecified)	n	n
O=C1CSC(c2ccccc2)N1c1ccc(Oc2ccccc2)cc1 (stereo unspecified)	n	78
O=C1CC(c2ccc(Cl)c(Cl)c2)CC(O)=C1C=NCCN1CCNCC1 (stereo unspecified)	n	59
COC(CNC1CCCc2c1[nH]c1ccc(C)cc21)OC (stereo unspecified)	n	n
CCn1c(C2CCN(S(=O)(=O)c3ccc(F)c(C)c3)C2)nc2cccnc21 (stereo unspecified)	n	n
CC12CN3CC(C)(CN(C1)C1C3CCOC1(C)C)C2O (stereo unspecified)	n	n
O=C(c1ccccn1)N1CCCCC1c1nc(-c2cnccn2)no1 (stereo unspecified)	n	n
CC1=CC(=O)C(C(C)C)=CC1=NC(=O)c1ccc(C)cc1	n	60
COc1ccc(OC)c(/C=c2\sc3nc(-c4ccc(Br)cc4)nn3c2=O)c1	n	n
CCN1C(=O)c2cccnc2Sc2cc(NC(=O)Cc3ccccc3C)ccc21	n	n
S=C(NCc1csc2ccccc12)Nc1cccc(Cl)c1Cl	n	x
O=C(CCSc1cc(Cl)ccc1Cl)N1CCc2cc([N+](=O)[O-])ccc21	n	x
COc1ccc(NCC(O)Cn2c(C)c(C)c3ccccc32)c(OC)c1 (stereo unspecified)	n	74.0
O=C(NCCC1=CCCCC1)c1ncn[nH]1	n	94
Cc1ccc2nc(-c3ccc(N4C(=O)CCC4=O)cc3)sc2c1	n	n
